This passage reports Inhibition results from ChEMBL document CHEMBL1157539, “Thousands of chemical starting points for antimalarial lead identification” (Nature, 2010).

In general, Inhibition refers to how much of the control response was suppressed. A higher Inhibition goes with a response far below the control.

Common to all, as to assay type: functional
The test system of test [1] is Plasmodium falciparum. Kind of test: GSK_TCMDC: Inhibition of Plasmodium falciparum 3D7 in whole red blood cells, using parasite LDH activity as an index of growth. Test compounds present at 2uM.
Test [2] concerns Plasmodium falciparum. Nature of the test: GSK_TCMDC: Inhibition of Plasmodium falciparum Dd2 in whole red blood cells, using parasite LDH activity as an index of growth. Test compounds present at 2uM.
For test [3], the system named is HepG2. Nature of the test: GSK_TCMDC: Percent inhibition of human HepG2 cell line. Test compounds present at 10uM.

Take `CC(c1cccc(Nc2nccc(-c3c(-c4cccc(NC(=O)c5c(F)cccc5F)c4)nn4ncccc34)n2)c1)S(C)(=O)=O` (configuration not stated): the Inhibition is 98% in test [1], 98% in test [2] and 79% in test [3].
As to `Cl.O=C1CSc2ccc(CNC3CCN(CCc4c(Cl)cnc5ccc(Cl)cc45)CC3)nc2N1`, the Inhibition in test [1] turned out to be 100%; in test [2], 92%; in test [3], 25%.
For `COc1ccc(CCNCCCCCCNCCc2ccc(Cl)c(Cl)c2)cc1OC.Cl`, the figures for the Inhibition in test [1], in test [2] and in test [3] were 100%, 10% and 59%, respectively.
Taken in the same sequence, the figures for `CN1CCCN(Cc2cccc(-c3cccc(NC(=O)c4ccc(Cl)cc4)c3)c2)CC1.O=C(O)C(F)(F)F` were 100%, 44% and 35%.
The like results for `Cl.O=C(Nc1cccc(-c2nn3ncccc3c2-c2ccnc(Nc3cccnc3)n2)c1)c1c(F)cccc1F` were, in that order, 96%, 70% and 5%.
The like results for `CC(=O)Nc1cccc(C(=O)Nc2cccc(-c3cccc(-c4nc5ccccc5[nH]4)c3)c2)c1` were, in that order, 100%, 66% and 41%.
In the case of `COc1ccc(NCc2cccc(-c3cccc(CNCCc4ccccc4)c3)c2)cc1.O=C(O)C(F)(F)F`, the Inhibition in test [1] came to 96%; in test [2], 14%; in test [3] it was 41%.
Consider `O=C(O)C(F)(F)F.c1ccc(CCNc2ccnc(Nc3ccc4[nH]nnc4c3)n2)cc1`, for which the results for the Inhibition in test [1], in test [2] and in test [3] were 100%, 95% and 33%, respectively.
Taken in the same sequence, the figures for `O=C(Nc1ccc(OC2CCN(Cc3ccc(F)cc3)CC2)c(Cl)c1)c1ccoc1.O=C(O)C(F)(F)F` were 89%, 90% and 0%.
The like results for `Fc1ccc(-c2cc(NCCCn3ccnc3)nc(-c3cccnc3)n2)cc1` were, in that order, 99%, 70% and 11%.
The like results for `O=C(Nc1cccc(-c2cccc(-c3nc4cc(C(F)(F)F)ccc4[nH]3)c2)c1)Nc1ccc(F)c(F)c1F` were, in that order, 99%, 100% and 71%.
With `COc1ccc(NC(=O)Nc2ccc(-c3ccccc3)cc2)cc1Cn1cnc(N2CCCNCC2)cc1=O.O=C(O)C(F)(F)F`, the Inhibition is 100% in test [1], 38% in test [2] and 24% in test [3].
Turning to `CC(C)(C)[C@@H](Nc1ccc(C#N)c2ccccc12)C(=O)NC1(Cc2ccc(O)c(Br)c2)CCCC1`, the results for the Inhibition in test [1], in test [2] and in test [3] were 84%, 16% and 2%, respectively.
The like results for `COc1cc(-c2nc(-c3ccncc3)c(-c3ccc4c(c3)CCC4=NO)[nH]2)ccc1OCCN1CCN(C)CC1.Cl` were, in that order, 99%, 77% and 53%.
Taken in the same sequence, the figures for `Cl.Nc1ncnc2occ(-c3ccc(NC(=O)Nc4cc(C(F)(F)F)ccc4F)cc3)c12` [GW770249A] were 99%, 99% and 57%.
The like results for `N#CCCN1CCN(Cc2ccc(-c3ccc(-c4nc5cc(F)ccc5[nH]4)s3)cc2)CC1.O=C(O)C(F)(F)F` were, in that order, 99%, 38% and 58%.
Turning to `Cc1cccc2nc(-c3ccc(-c4cccc(CNCc5ccccc5)c4)s3)[nH]c12.O=C(O)C(F)(F)F`, the results for the Inhibition in test [1], in test [2] and in test [3] were 99%, 50% and 3%, respectively.
The like results for `O=C(Nc1ccccc1)N(Cc1ccccc1-c1cccc(CNCCc2ccccc2)c1)C1CCN(Cc2ccccc2)CC1.O=C(O)C(F)(F)F` were, in that order, 100%, 59% and 95%.
Take `COc1cc2nc(NCC3CCCO3)n3nc(-c4ccccc4)nc3c2cc1OC` (configuration not stated): the Inhibition in test [1] is 92%; in test [2], 97%; in test [3], 0%.
Taken in the same sequence, the figures for `COc1cc2nc(N3CCC(CNC(=O)c4ccc(-c5cccc(C#N)c5)cc4)CC3)nc(N)c2cc1OC` were 100%, 100% and 18%.
Taken in the same sequence, the figures for `CCCCCC(C)NC[C@@H](O)[C@H](Cc1ccccc1)NC(=O)c1cc(NCC)cc(N2CCCCS2(=O)=O)c1.Cl` (some centres not stated) were 98%, 79% and 3%.
Consider `CC(C)(C)c1ccc(C(=O)Nc2ccc(NC(=O)c3ccc([N+](=O)[O-])o3)cc2)cc1`, for which the Inhibition in test [1] was found to be 81%; in test [2], 4%; in test [3] it was 0%.
Turning to `CC(C)(C)CCN1CCC(CNC(=O)c2cc(-c3cccc(C(F)(F)F)c3)cs2)C1.O=C(O)C(F)(F)F` (configuration not stated), the Inhibition in test [1] came to 93%; in test [2] it was 13%; in test [3], 47%.
Taken in the same sequence, the figures for `CC(=O)Nc1ccc(OCCCCN(Cc2ccccc2C(F)(F)F)c2ccc(C#N)c(C(F)(F)F)c2)cc1` were 80%, 47% and 0%.
For the compound `O=C(/C=C/c1ccc(Cl)c(Cl)c1)NCCCCCN1CCC(c2n[nH]c(-c3ccccc3)c2Br)CC1`, the figures for the Inhibition in test [1], in test [2] and in test [3] were 95%, 23% and 100%, respectively.
Taken in the same sequence, the figures for `CC(C)(O)CC(C)(C)c1cc(Cl)ccc1O` were 96%, 1% and 5%.
Consider `COc1ccc(Nc2nccc(NCCNC(=O)c3cc4ccccc4s3)n2)cc1`, for which the Inhibition in test [1] was 98%; in test [2] it was 7%; in test [3], 6%.
On to `Cc1cccc2nc(-c3cccc(-c4ccc(NC(=O)c5cnn6cccnc56)cc4)c3)[nH]c12`, for which the Inhibition in test [1] was 100%; in test [2], 73%; in test [3] it was 99%.
The like results for `Cc1cc(C)c2oc(-c3cccc(NC(=O)c4ccc([N+](=O)[O-])o4)c3C)nc2c1` were, in that order, 90%, 67% and 0%.
